Screening data from PubChem.
MITF inh – human MITF inhibition, primary screen | O75030 | AlphaScreen MITF homodimerization, bead proximity signal | inhibition, % at 2.6 µM | 650,000 tested, 0.91% active | AID 1259374; in the data active means inhibition above about 50%;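 further: 0% = vehicle wells with protein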
TEAD-YAP inh – TEAD-YAP interaction inhibition | 640,000 tested, 1.4% active | inhibition, % at 9.12 µM | HEK-TIYL cells, TEAD-Gal4/YAP UAS-luciferase luminescence; in the data active means inhibition above about 32%;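 further: 0% = median of test compound wells and 100% = reference inhibitor wells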
FBW7 act – human FBW7 E3 ligase activation, primary screen; AID 1259310; normalized activity (activation), % at 26.1 µM; AlphaScreen FBW7–phospho-cyclin E peptide binding, activator screen; 650,000 tested, 0.13% active; in the data active means normalized activity above about 1.9%;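 further: purified mutant Fbw7 with reduced substrate affinity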
GPR151 activ – activators of human GPR151 | PathHunter beta-arrestin GPR151 cells, luminescence | Q8TDV0 | 650,000 tested, 1% active | activation, % at 11.2 µM | AID 1508602; in the data active means activation above about 4.9%;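 further: 0% = median of compound wells and 100% = cells with positive control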
Target sequence (Q8TDV0 whole entry, looked up): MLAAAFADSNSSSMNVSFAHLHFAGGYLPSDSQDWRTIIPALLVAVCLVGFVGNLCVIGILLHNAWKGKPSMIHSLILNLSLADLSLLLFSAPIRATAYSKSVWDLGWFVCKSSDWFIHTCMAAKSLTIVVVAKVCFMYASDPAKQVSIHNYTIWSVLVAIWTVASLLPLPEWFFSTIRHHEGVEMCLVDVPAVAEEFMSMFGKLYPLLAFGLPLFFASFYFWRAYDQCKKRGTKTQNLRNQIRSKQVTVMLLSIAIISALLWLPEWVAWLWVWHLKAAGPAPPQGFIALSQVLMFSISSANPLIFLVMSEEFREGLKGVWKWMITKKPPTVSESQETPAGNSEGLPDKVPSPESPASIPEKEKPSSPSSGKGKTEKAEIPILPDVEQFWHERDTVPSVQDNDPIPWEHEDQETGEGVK
MITF inh conf – human MITF inhibition, confirmation; shares compounds with MITF inh; AlphaScreen MITF homodimerization, biotin/His-MITF beads; inhibition, % at 2.6 µM; 4,700 tested, 16% active;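 active means inhibition above a cutoff derived from the DMSO control wells, cut at about 28% in these data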;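 further: 0% = MITF dimer wells with DMSO only; inhibitors lower the bead chemiluminescence by keeping MITF from dimerizing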
AS interf DR – optically interferes with AlphaScreen signal in dose response; shares compounds with MITF inh; AlphaScreen optical interference counterscreen, cell-free; IC50, µM; 480 tested, 6% active; call rule not given here
AS interf ctr – AlphaScreen optical interference, counter-screen | shares compounds with MITF inh | AID 1259376 | 4,700 tested, 7.6% active | LysRS AlphaScreen counterscreen, signal interference, triplicate | inhibition, % at 2.6 µM;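 active means inhibition above a cutoff derived from the DMSO control wells, cut at about 30% in these data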
The depositor's hits bear a star. Hits are enriched below; roughly 3.5% of the tested compounds scored in any of these assays.

What do the screens show for `NC(=O)CSc1nnc2c(n1)[nH]c1ccc(Cl)cc12`?
MITF inh: 4.4; TEAD-YAP inh: -8.5; FBW7 act: 0.1; GPR151 activ: -0.5

Results for CC(C)(C)NC(=O)CSc1nnc(NC(=O)c2c(F)cccc2F)s1 ?
MITF inh: 2.2; TEAD-YAP inh: 1.3; FBW7 act: -0.2; GPR151 activ: -0.7

How did Clc1ccccc1CN1CCN(Cc2ccccn2)CC1 do in these assays?
MITF inh: 73.5*; TEAD-YAP inh: -15.6; FBW7 act: 0.2; GPR151 activ: -0.5; MITF inh conf: -1.3; AS interf ctr: 0.8

How did COC(=O)c1ccc(OCc2ccc(OC)c([N+](=O)[O-])c2)cc1 do in these assays?
MITF inh: 17.4; TEAD-YAP inh: -1.9; FBW7 act: 0.0; GPR151 activ: 0.0

How did O=[N+]([O-])c1cccc(CN2CCN(c3ccccn3)CC2)c1 do in these assays?
MITF inh: 50.7*; TEAD-YAP inh: -2.4; FBW7 act: 0.7; GPR151 activ: 1.0; MITF inh conf: 3.9; AS interf ctr: -2.2

Results for Cc1cc(NC(=O)COC(=O)CCCCC(=O)c2[nH]c(=O)[nH]c2C)no1 ?
MITF inh: 116.0*; TEAD-YAP inh: 8.8; FBW7 act: -1.5; GPR151 activ: 1.4; MITF inh conf: 111.7*; AS interf ctr: 92.9*

What do the screens show for `CCSc1nnc(NC(=O)c2c(-c3ccccc3Cl)noc2C)s1`?
MITF inh: 114.1*; TEAD-YAP inh: 6.4; FBW7 act: 0.4; GPR151 activ: -0.9; MITF inh conf: 25.1; AS interf ctr: 11.7

What do the screens show for `C=CCc1cc(Cl)ccc1OCCNCCCOC`?
MITF inh: 25.2; TEAD-YAP inh: 9.8; FBW7 act: -0.2; GPR151 activ: 0.3

What do the screens show for `COc1ccccc1CN1CCN(Cc2cccc3ccccc23)CC1`?
MITF inh: 85.5*; TEAD-YAP inh: 6.6; FBW7 act: -0.3; GPR151 activ: -1.9; MITF inh conf: 3.8; AS interf ctr: 11.8

Results for Nc1cc2c(cc1S(=O)(=O)O)C(=O)c1ccccc1C2=O ?
MITF inh: 18.4; TEAD-YAP inh: -11.4; FBW7 act: 0.1; GPR151 activ: -6.7

How did CCS(=O)(=O)N1CCC(c2nc3c(nnn3Cc3cccc(Cl)c3)c(=O)[nH]2)CC1 do in these assays?
MITF inh: 4.2; TEAD-YAP inh: 10.0; FBW7 act: -0.1; GPR151 activ: -0.8

How did CSc1ccc(CN(C)CCc2ccccn2)cc1 do in these assays?
MITF inh: 68.2*; TEAD-YAP inh: 5.8; FBW7 act: -0.1; GPR151 activ: 1.2; MITF inh conf: 14.2; AS interf ctr: 20.8

How did O=C(Cc1noc2ccccc12)N1CCN(c2ccc(-c3ccccn3)nn2)CC1 do in these assays?
MITF inh: 125.8*; TEAD-YAP inh: 21.0; FBW7 act: -1.5; GPR151 activ: -2.6; MITF inh conf: 112.0*; AS interf ctr: 100.6*

Results for CC(=O)N1CCN(c2nc(C3CC3)nc3sc4c(c23)CCC(C(C)(C)C)C4)CC1 (stereo not given) ?
MITF inh: 13.3; TEAD-YAP inh: 0.0; FBW7 act: 0.2; GPR151 activ: -1.4

What do the screens show for `O=C(Cc1cn(-c2ccc(NCCN3CCOCC3)nn2)c2ccccc12)NCCCN1CCCC1=O`?
MITF inh: 58.8*; TEAD-YAP inh: -3.5; FBW7 act: 0.1; GPR151 activ: 0.8; MITF inh conf: 5.4; AS interf ctr: 2.1

Results for COc1ccc2oc(=O)c(-c3cn4cccnc4n3)cc2c1 ?
MITF inh: 71.8*; TEAD-YAP inh: -26.3; FBW7 act: 0.0; GPR151 activ: 0.5; MITF inh conf: 4.3; AS interf ctr: 12.3

What do the screens show for `O=C(Nc1ccc2c(c1)CN(C(=O)C1CCOC1)CC2)c1ccc(C(F)(F)F)cc1` (stereo not given)?
MITF inh: 5.8; TEAD-YAP inh: 9.7; FBW7 act: -0.1; GPR151 activ: 0.8

Results for Cc1nc2sccn2c1C(=O)NCC(C)(C)C ?
MITF inh: 2.5; TEAD-YAP inh: -8.7; FBW7 act: -0.1; GPR151 activ: 0.9

What do the screens show for `COC(=O)C1=CNC=C(C(=O)OC)C1c1ccc(OC)c(O)c1`?
MITF inh: 3.1; TEAD-YAP inh: -13.7; FBW7 act: 0.0; GPR151 activ: -0.9

How did CCOC(=O)c1ccc(Oc2nc(N(C)C)nc(N(C)C)n2)cc1 do in these assays?
MITF inh: 54.4*; TEAD-YAP inh: -10.3; FBW7 act: -0.3; GPR151 activ: 1.4; MITF inh conf: 2.7; AS interf ctr: 6.7

Results for CC1=C(C(=O)Nc2ccc(C)cn2)C(c2ccc(C)cc2)C2=C(CC(C)(C)CC2=O)N1 (stereo not given) ?
MITF inh: 9.9; TEAD-YAP inh: 8.1; FBW7 act: 0.0; GPR151 activ: 0.5

How did CNS(=O)(=O)c1cc(-c2nnc(Nc3ccc(C(=O)OC)cc3)c3ccccc23)ccc1C do in these assays?
MITF inh: 27.3; TEAD-YAP inh: -8.1; FBW7 act: -0.1; GPR151 activ: 0.2

What do the screens show for `COc1ccccc1NC(=O)c1ccc([N+](=O)[O-])cc1C(=O)O`?
MITF inh: 4.3; TEAD-YAP inh: -4.7; FBW7 act: 0.0; GPR151 activ: 2.9

How did CCN(C(=O)c1cnc2n(c1=O)CCS2)c1ccccc1 do in these assays?
MITF inh: 51.4*; TEAD-YAP inh: -8.4; FBW7 act: -0.1; GPR151 activ: 2.8; MITF inh conf: 6.8; AS interf ctr: 9.4

How did Cc1ccc(C2=CC(=O)C(=Nc3c(C)n(C)n(-c4ccccc4)c3=O)O2)cc1 do in these assays?
MITF inh: 1.7; TEAD-YAP inh: -0.7; FBW7 act: 0.4; GPR151 activ: -0.7

What do the screens show for `N#CC1=C(N)N(c2cccc([N+](=O)[O-])c2)C2=C(C(=O)CCC2)C1c1ccc2c(c1)OCO2` (stereo not given)?
MITF inh: 9.8; TEAD-YAP inh: -6.2; FBW7 act: 0.0; GPR151 activ: 0.6

What do the screens show for `Nc1c(S(=O)(=O)c2ccc(F)cc2)c2nc3ccccc3nc2n1Cc1ccco1`?
MITF inh: 10.4; TEAD-YAP inh: -8.8; FBW7 act: 0.0; GPR151 activ: -0.8

How did FC(F)(F)c1cccc(CNc2cc(-c3csc4ccccc34)ncn2)c1 do in these assays?
MITF inh: 61.8*; TEAD-YAP inh: -3.3; FBW7 act: 0.3; GPR151 activ: 3.3; MITF inh conf: -3.4; AS interf ctr: 0.3

How did COc1ccccc1CNC(=O)C1CCC(Cn2c(=S)[nH]c3ccccc3c2=O)CC1 (stereo not given) do in these assays?
MITF inh: 52.7*; TEAD-YAP inh: -17.1; FBW7 act: 0.1; GPR151 activ: 1.9; MITF inh conf: -2.8; AS interf ctr: 3.8

How did O=C(Cc1cn(-c2ccc(Cl)nn2)c2ccccc12)NCc1ccccc1 do in these assays?
MITF inh: 71.6*; TEAD-YAP inh: -9.4; FBW7 act: 0.0; GPR151 activ: 0.9; MITF inh conf: 7.6; AS interf ctr: 4.8

What do the screens show for `C/C=C(\C)CN1CCc2nnc(C(C)NC(=O)COc3ccccc3)n2CC1` (stereo not given)?
MITF inh: -8.4; TEAD-YAP inh: -1.2; FBW7 act: 0.0; GPR151 activ: -0.8
